Shiga inhibitor – Shiga toxin inhibition. Vero cells, Shiga toxin protein synthesis inhibition reporter. inhibition, % at 38.7 µM. 290,000 tested, 9.2% active. AID 2315; in the data active = inhibition mostly above about 28%, no sharp cut-off; inactive = mostly below about 43%; also: 0% is about no effect
Pf growth 96h – inhibits malaria parasite growth, 96 h. Potency, µM (highest dose often 28.7 µM), for the others: top-dose activity change, negative = inhibition, most hits filed as inhibitors. P. falciparum luciferase reporter growth, 96 h. 320,000 tested, 6.9% active; also: potency is read from the fitted curve at half-maximal effect; % is scaled to controls: 0 for no effect and ±100 for the full control effect
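Luminescence readout: decreased luciferase signal marks inhibited growth of reporter-expressing P. falciparum in infected red cells (2% hematocrit, 0.05% parasitemia final), exposed to compound two generations (96 h, 37 C, 5% CO2).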
CHX counter – affects cycloheximide protein synthesis inhibition readout, counter-screen | AID 2314 | max response, % | 300,000 tested, 12% active | cell reporter, cycloheximide protein synthesis inhibition counterscreen; in the data active = max response mostly above about 13%, no sharp cut-off; inactive = mostly below about 14%; also: read at 38.3 µM for the half of the compounds with a filed dose; 0% is about no effect
HCMV inh – blocks human cytomegalovirus replication; HFF cells, HCMV-luciferase reporter, 72 h; stronger effect = lower value; activity change, negative = inhibition, % at 57.5 µM; 410,000 tested, 4.5% active; AID 1259415; in the data active = activity change below about -60%; inconclusive = no clear call, values can overlap the other calls; inactive = above about -39%; also: % is scaled to controls: 0 for no effect and ±100 for the full control effect
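After 16 h attachment at 37C, HFF cells received test compound and HCMV-luciferase (1 PFU/cell); reporter luminescence read 72 h later, data normalized against buffer-only and known inhibitor Salinomycin.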
Pf growth 48h – inhibits P. falciparum growth in the first generation, 48 h | P. falciparum luciferase growth in erythrocytes, 48 h | Potency, µM (doses to about 28.7 µM), inactives show at the top dose activity change, negative = inhibition, hits mostly inhibitors | 310,000 tested, 5.9% active; also: potency is read from the fitted curve at half-maximal effect; % is scaled to controls: 0 for no effect and ±100 for the full control effect
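In quantitative HTS format, infected erythrocytes bearing luciferase-reporter parasites were treated for a single generation at 37 C. Luminescence after adding detection reagent served as the growth measure.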
Active calls of the source: *; u = inconclusive; x = no result given. The list is not random: actives were taken first. Their share in the collection is about 20%. Unless noted, calls follow the shape of the dose curve; as a rule, active = well fitted inhibition curve with a large enough effect; inconclusive = small, poorly fitted or top-dose-only effect, or another doubt; inactive = no such curve, though single readings can be large or run the other way.

SMILES	Shiga inhibitor	Pf growth 96h	CHX counter	HCMV inh	Pf growth 48h
COc1cc2c(cc1OC)CN(Cc1cc(=O)oc3c(C)c(C)ccc13)CC2	16.1	13.1µM*	2.1	-32.1	-27.3%
O=C(CSc1nc2c([nH]c3ccccc32)c(=O)n1-c1ccc(F)cc1)NC1CCCCC1	x	x	x	-22.0	x
CN1CCN(c2ccccc2NC(=O)C(Cc2ccccc2)n2cccc2)CC1 (stereo not drawn)	2.6	u	-3.0	-19.2	10.4µM*
Cc1ccc(-n2cc(CN3CCN(Cc4nccn4C)CC3)c(-c3ccc(F)cc3)n2)cc1	57.4	u	15.0*	-11.0	6.57µM*
COc1ccc(CNC(=O)CN(C(=O)c2snc(C(N)=O)c2N)c2ccccc2F)cc1	1.5	-10.5%	-2.5	-26.4	-2.4%
COc1ccc(NC(=S)N2CCN(C)CC2)cc1	x	x	x	3.8	x
CCN(C(=O)CSc1nc2ccccc2n1CC(=O)N(C)C1CCCCC1)c1ccccc1	x	x	x	-8.8	x
COc1cc(C)c(NC(=O)C(=S)NCCc2ccccc2)cc1C	-19.2	2.33µM*	-3.1	u	0.8%
COc1cc(OC)c(NS(=O)(=O)c2cccc(C(=O)OCC(=O)NCC3CCCO3)c2)cc1Cl (stereo not drawn)	-10.2	14.1%	-0.9	12.5	-15.4%
COc1ccc(CSc2nnnn2-c2ccccc2)cc1	8.7	x	9.2	-19.3	x
CCn1cc(C(=O)N2CCCc3ccccc32)c2cc(OC)c(OC)cc2c1=O	0.3	x	5.8	-16.7	14.7µM*
CCOC(=O)c1sc2nc(C)n(CC(=O)Nc3cccc(Cl)c3)c(=O)c2c1C	x	x	x	15.3	x
Cc1cc(C)n(-c2ccc(C(=O)OCC(=O)Nc3ccccc3F)cc2)n1	x	x	x	87.5	x
Cc1cc(-c2ccc(S(=O)(=O)N3CCN(c4ccc(Cl)cc4)CC3)s2)on1	x	x	x	0.0	x
CCN(CC)C(=O)c1ccc(NC(=O)c2cccc(S(=O)(=O)N3CCN(Cc4ccccc4)CC3)c2)cc1	x	11.7µM*	x	-77.9*	10.4µM*
CCn1c(O)c(/C=N/N=C2CCCCC2)c2cc(C3=NNC(=O)CC3)ccc21	-3.3	u	-1.3	-9.6	-18.0%
O=C(Nc1ccc2oc(-c3ccccc3)nc2c1)c1cc(-n2cnnc2)ccc1Cl	83.6*	-26.2%	27.6*	-2.8	-24.2%
CCOC(=O)C1CCN(Cc2cn3c(-c4ccc(OC)cc4)nnc3s2)CC1	x	x	x	15.8	x
CN1CCN(C(=O)c2cc([N+](=O)[O-])ccc2Cl)CC1	-3.7	u	0.6	75.3	201.0%
COc1ccc(N/C=C2/Sc3ccccc3NC2=O)cc1	87.9*	1.5%	44.2*	6.3	239.9%
Cc1nn(C)c(C(=O)NNC(=S)NC2CCCCC2)c1Br	60.7*	5.22µM*	45.2*	-39.5	81.9%
Cc1ccccc1C(=O)Nc1cccc(NC(=O)c2ccccc2[N+](=O)[O-])c1	-4.1	-10.1%	-2.0	-27.2	-4.5%
COC(=O)C(c1ccccc1)C(CC(=O)c1ccccc1)c1ccccc1 (stereo not drawn)	x	x	x	3.3	x
CCC(C)(C)C1CCC2(CC1)NC(CO)(CO)CO2 (stereo not drawn)	-4.9	u	0.9	-5.3	-18.4%
COc1ccc(N2C(=O)CC(Sc3ccccc3C(=O)O)C2=O)c([N+](=O)[O-])c1 (stereo not drawn)	12.5	21.1%	11.0	21.8	3.2%
SMILES	Shiga inhibitor	Pf growth 96h	CHX counter	HCMV inh	Pf growth 48h
N#Cc1cnn(-c2nc(SCc3ccccc3)nc3sc4c(c23)CCCC4)c1N	-12.8	u	-2.1	-101.1*	13.1%
O=C1CC(c2ccco2)CC(O)=C1C=Nc1cc(Cl)ccc1O (stereo not drawn)	24.1	u	11.3	3.4	9.28µM*
CC(C)c1ccc(OCc2cccc(C(=O)N/N=C/c3cccnc3)c2)cc1	164.0*	129.5%	133.1*	171.4	277.7%
Cc1cc(NC(=O)CCC(=O)N(CC(=O)NCC2CCCO2)c2ccc3c(c2)OCCO3)no1 (stereo not drawn)	-0.9	-15.5%	-1.4	25.4	-30.6%
Cc1nc2ccc(NC(=S)NCc3ccccc3)cc2nc1C	34.8	-3.6%	26.7*	-32.1	46.7%
O=C(c1ccccc1)N1CCC(c2nc3c(nnn3Cc3ccccc3Cl)c(=O)[nH]2)CC1	2.4	8.28µM*	0.9	15.9	x
COc1ccc(CCNC(=O)c2cc(-c3ccc(Cl)cc3)on2)cc1OC	x	x	x	-9.6	x
Nc1ccc(Nc2nc(-c3ccncc3)cs2)cc1	62.0	x	34.0*	-98.6*	-33.1%
COc1ccc(-c2noc(CNC(=O)CCN3C(=O)[C@H]4CC=CC[C@H]4C3=O)n2)cc1	-2.4	11.7µM*	8.9	-17.3	-9.0%
O=C(CSc1ncccc1-c1nc2ccccc2[nH]1)N1CCN(c2ccccc2F)CC1	54.3	0.0%	55.9*	-13.5	0.0%
C=CCc1cccc(CNc2c(C)n(C)n(-c3ccccc3)c2=O)c1O	-11.4	66.4%	0.8	-8.1	10.4µM*
COc1ccc(NC(=O)Cn2c(SCc3ccc(C)cc3)nc3cccnc32)cc1OC	x	x	x	-32.9	x
COc1cc(/C=N\n2nnnc2N)ccc1OCc1ccc(F)cc1	-5.3	u	33.0	5.1	-25.1%
Cc1cc(N2CCC(C(=O)N(CC(C)C)CC(C)C)CC2)n2nc(C)c(-c3ccc(Cl)cc3)c2n1	x	x	x	9.8	x
COc1ccc(OC)c(S(=O)(=O)N2CCCCC2C(=O)N2CCN(c3ccccn3)CC2)c1 (stereo not drawn)	-14.1	24.8%	-1.9	54.0	11.7µM*
O=C(Nc1ccc(-n2ccc(C(F)(F)F)n2)cc1)Nc1cccc(Cl)c1	49.9*	u	30.7*	-84.3*	u
O=C(c1ccccc1)N1CCc2ccccc21	20.0	x	18.7	6.4	11.0%
Cc1cccnc1NC(=O)c1ccc(OCc2c(C)noc2C)cc1	52.4*	57.9%	21.9*	93.3	40.6%
COc1ccc2cc(-c3nc4ccccc4n3C)c(=O)oc2c1	67.4*	u	40.8*	98.6	277.1%
Cc1ccc(SC(C)C(=O)NC2CC2)cc1 (stereo not drawn)	-2.3	10.4µM*	-2.1	61.8	10.4µM*
COc1ccc(C(=O)NC(=S)N(Cc2ccccc2)Cc2ccccc2)cc1	143.9*	u	31.8*	19.3	30.8%
COc1ccc(/C=N/NC(=O)c2ccncc2)cc1Cn1nc([N+](=O)[O-])c(Br)c1C	-5.7	4.15µM*	-1.0	-33.3	u
COc1cc(NC(=O)COC(=O)c2cnccn2)c(C)cc1[N+](=O)[O-]	-3.3	62.2%	-0.8	0.0	13.1%
O=C(NCC1CCCO1)c1ccc2c(c1)C(=O)N(C1CCCCC1)C2=O (stereo not drawn)	-9.1	u	-2.5	-15.3	3.6%
CC(=O)OCC(NC(=O)C(COCc1ccccc1)NC(=O)OC(C)(C)C)C1OC(n2ccc(=O)[nH]c2=O)C(OC(C)=O)C1OC(C)=O (stereo not drawn)	-7.2	x	-6.1	x	x
CCc1ccc(-c2cc(C(=O)Nc3c(C)n(C)n(-c4ccccc4)c3=O)c3ccccc3n2)s1	3.7	u	-3.8	16.1	u
O=C(N/N=C/c1ccc(Cl)c([N+](=O)[O-])c1)c1ccc2c(c1)OCCO2	x	x	x	-30.5	x

Screening data from PubChem BioAssay.
